TEAD-YAP inh: TEAD-YAP interaction inhibition; HEK-TIYL cells, TEAD-Gal4/YAP UAS-luciferase luminescence; inhibition, % at 9.12 µM; hit rate 1.4% among 640,000; AID 1259422; in the data active means inhibition above about 32%;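 further: 0% = median of test compound wells and 100% = reference inhibitor wells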
MITF primary: human MITF inhibition, primary screen. AlphaScreen MITF homodimerization, bead proximity signal. AID 1259374. hit rate 0.91% among 650,000. O75030. inhibition, % at 2.6 µM; in the data active means inhibition above about 50%;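 further: 0% = vehicle wells with protein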
FBW7 activator: activators of human E3 ligase FBW7; Q969H0; normalized activity (activation), % at 26.1 µM; hit rate 0.13% among 650,000; AID 1259310; AlphaScreen FBW7–phospho-cyclin E peptide binding, activator screen; in the data active means normalized activity above about 1.9%;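 further: purified mutant Fbw7 with reduced substrate affinity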
GPR151 ag: activators of human GPR151. Q8TDV0. PathHunter beta-arrestin GPR151 cells, luminescence. activation, % at 11.2 µM. hit rate 1% among 650,000. AID 1508602; in the data active means activation above about 4.9%;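 further: 0% = median of compound wells and 100% = cells with positive control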
Target sequence (Q8TDV0 whole entry, looked up): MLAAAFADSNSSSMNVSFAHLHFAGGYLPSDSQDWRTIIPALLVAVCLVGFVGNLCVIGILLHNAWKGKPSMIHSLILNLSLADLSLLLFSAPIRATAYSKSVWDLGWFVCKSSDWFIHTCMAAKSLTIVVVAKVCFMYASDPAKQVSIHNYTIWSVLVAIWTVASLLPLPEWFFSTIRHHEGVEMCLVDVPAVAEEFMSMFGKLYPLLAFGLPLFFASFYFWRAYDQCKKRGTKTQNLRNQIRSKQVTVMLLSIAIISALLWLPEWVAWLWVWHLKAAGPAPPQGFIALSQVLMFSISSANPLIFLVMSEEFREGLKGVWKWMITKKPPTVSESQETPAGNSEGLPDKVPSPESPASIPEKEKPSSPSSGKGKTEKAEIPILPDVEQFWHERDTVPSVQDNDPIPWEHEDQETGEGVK
* = called active by the depositor; . = not tested or not shown; ! = repeats disagree. A selection: hits, their analogues and other compounds. The true share with any hit is near 3.5%.

SMILES	TEAD-YAP inh	MITF primary	FBW7 activator	GPR151 ag
c1ccc(Cc2nnc3n2CCN(Cc2ccc4nccnc4c2)CC3)cc1	6	7	0	1
O=C(N/N=C/c1ccc(Br)s1)c1ccncc1	36*	-7	0	-8
COc1cc(/C=C2/NC(=S)NC2=O)ccc1OC(C)C	-6	0	0	0
CC(C)C(=O)NC(c1ccco1)c1ccc2cccnc2c1O (stereo not drawn)	64*	44	-2	-2
Cc1ccc(NC(=O)C(C)NS(=O)(=O)c2ccc(F)cc2)c(C)c1 (stereo not drawn)	0	-2	0	0
O=C(Nc1ccc2sccc2c1)c1ccc2c(c1)OCO2	72*	-8	0	-7
COC(=O)c1cc(Nc2ccc(C)cc2)c2cccc(F)c2n1	21	0	0	2
COCCn1c(=O)n(CC(=O)Nc2ccccc2N2CCOCC2)c2cccnc21	4	5	0	0
COc1ccc2oc(=Nc3ccccc3)c(-c3nc4ccccc4[nH]3)cc2c1	-21	9	0	-2
COc1ccc(CNc2ccc(C(=O)Nc3cccc(OC)c3)cc2[N+](=O)[O-])cc1	52*	5	0	-1
O=c1oc2c(ccc3c(O)cccc32)c2c1CCCC2	45*	13	1	-2
Nc1nc2c3cc4c(nc3sc2c2ccccc12)CCC4	34*	-14	0	-4
COc1ccc(/C=N/Nc2ncnc(N)c2[N+](=O)[O-])cc1OC	-22	26	0	-1
CC1=C(C(=O)OCCOc2ccccc2)C(c2ccccc2[N+](=O)[O-])C2=C(CCCC2=O)N1 (stereo not drawn)	35*	1	0	-1
COc1ccc(-c2nc(NCCc3ccc(O)cc3)c3[nH]cnc3n2)cn1	33*	8	0	2
CSc1ccc(/C=C2\C(=O)ON=C2C)cc1	-3	79*	1	0
CC(=O)Nc1ccc(Nc2cc(C)nc(Nc3ccc4ncccc4c3)n2)cc1	27	10	0	1
O=C(Cc1ccc(F)cc1)Nc1ccc(Nc2cc(-n3ccnc3)ncn2)cc1	13	10	0	-2
Cc1ccc2[nH]c(C)c(Br)c(=O)c2c1	7	-13	0	-1
COc1ccc(S(=O)(=O)Nc2cc(Cl)ccc2OC)cc1	61*	3	0	-3
O=c1c(-c2ccc3c(c2)OCCCO3)coc2cc(O)ccc12	75*	-1	0	-3
O=C1CS/C(=C\c2nc3ccccc3[nH]2)N1	3	9	0	-2
N#CC1=C(SCC(=O)Nc2ccc(Cl)c(Cl)c2)NC(=O)CC1c1cccs1 (stereo not drawn)	59*	50	0	1
O=[N+]([O-])c1cccc(S(=O)(=O)N2CCCC(c3nc(-c4cccs4)no3)C2)c1 (stereo not drawn)	-5	7	3.0*	-1
CCOC(=O)CSC1=C(C#N)C(c2ccc(Cl)cc2)CC(=O)N1 (stereo not drawn)	-13	-1	0	-1
SMILES	TEAD-YAP inh	MITF primary	FBW7 activator	GPR151 ag
O=C(O)CC(SCC(=O)c1ccc2c(c1)NC(=O)CO2)C(=O)O (stereo not drawn)	5	6	0	2
CC(=O)N1CCc2ccc(NS(=O)(=O)c3ccc(C(C)(C)C)cc3)cc21	32*	7	0	2
CC[N+]1=C(C)C(C)(C)c2cc(C)ccc21	50*	16	0	0
OCCNc1c2ccccc2nc2ccccc12	71*	3	0	0
COc1ccc(NS(=O)(=O)c2cc(Br)cc3c2N(C(C)=O)CC3)cc1	44*	10	0	1
CC(C)c1ccc(/C=N/Nc2ncnc3nc[nH]c23)cc1	52*	7	0	0
c1ccc(-c2nc(NCc3ccco3)cc(-c3cccnc3)n2)nc1	11	-17	0	1
COc1ccc(S(=O)(=O)Nc2cc(OC)ccc2OC)cc1	61*	-10	0	3
Cc1cc(C)c2c(c1)CC(C)(C)C(=O)C2=O	3	6	0	0
COc1ccccc1NC(=O)Cn1c(-c2nonc2N)nc2ccccc21	65*	1	0	0
COc1ccc(-c2cc(=O)c3c(O)cc(O)cc3o2)cc1	53*!	13	0	1
Nc1ccc2nc(-c3ccccc3)sc2c1	85*	10	2.7*	-8
CCS(=O)(=O)N1CCN(Cc2nc(-c3ccc(Cl)cc3)cs2)CC1	33*	-3	0	0
COc1ccc(C2C=C(c3ccc(Cl)cc3)Nc3ncnn32)cc1OC (stereo not drawn)	4	21	0	1
CCOC(=O)CC(NS(=O)(=O)c1cc(Cl)ccc1OC)c1ccc(OC)cc1 (stereo not drawn)	5	-1	0	4
COc1ccc(S(=O)(=O)NCc2ccncc2)cc1	43*	10	0	1
COc1ccccc1Nc1c(-c2ccc(C)c(C)c2)c(=O)c1=O	-10	16	1	0
CC(=O)Nc1ccc(OCC(O)CN2CCN(Cc3ccc(Cl)cc3)CC2)cc1 (stereo not drawn)	7	4	0	-1
COc1ccc(CCn2c(C)cc(C(=O)CSc3nnc(C)s3)c2C)cc1	4	-2	0	0
Oc1ccccc1/C=N/c1ccnn1-c1ccccc1	32*	9	0	-9
CCN(CC)C(=O)C1CCCN(c2nc(Nc3ccc(NC(C)=O)cc3)c3ncn(Cc4ccc(C(F)(F)F)cc4)c3n2)C1 (stereo not drawn)	3	0	0	0
C/C(=N\NC(=O)c1n[nH]c2c1CCC2)C1CC1	52*	8	0	1
COc1ccc(NC(=O)c2ccc(NC(=O)CSc3nnc(N)s3)cc2)cc1	-4	-7	8.2*	-1
Cc1ccc(Nc2nc(Cl)nc(Nc3ccc(C)cc3C)n2)c(C)c1	-1	5	0	0
COC(=O)c1cc(Nc2ncnc3c2cnn3-c2ccc(Cl)cc2)cc(C(=O)OC)c1	15	14	0	4
CCOC(=O)CCN1C(=O)[C@H]2[C@H]3[C@H](O)[C@H](O)C/C(=N\NC(=O)OCc4ccccc4)[C@@H]3CC[C@H]2C1=O	.	11	0	1
O=C(Nc1cc(C(F)(F)F)cc(C(F)(F)F)c1)c1ccc([N+](=O)[O-])o1	59*	-7	0	0
CN(C(=O)c1ccc(Cl)c([N+](=O)[O-])c1)c1ccccc1	-11	-2	0	-1

Screening results deposited in PubChem BioAssay by The Scripps Research Institute Molecular Screening Center.
